# Measurements from ChEMBL document CHEMBL1961873, “Compounds: GSK PKIS; Assays: Nanosyn kinase panel” (2012).
# Tests used:
# [1] = molecular target: 5'-AMP-activated protein kinase catalytic subunit alpha-2 (Homo sapiens) (UniProt P54646); conditions: at 1 µM
# [2] = molecular target: T1, NUAK family SNF1-like kinase 1 (Homo sapiens) (UniProt O60285); conditions: at 0.1 µM
# T1 sequence (whole entry): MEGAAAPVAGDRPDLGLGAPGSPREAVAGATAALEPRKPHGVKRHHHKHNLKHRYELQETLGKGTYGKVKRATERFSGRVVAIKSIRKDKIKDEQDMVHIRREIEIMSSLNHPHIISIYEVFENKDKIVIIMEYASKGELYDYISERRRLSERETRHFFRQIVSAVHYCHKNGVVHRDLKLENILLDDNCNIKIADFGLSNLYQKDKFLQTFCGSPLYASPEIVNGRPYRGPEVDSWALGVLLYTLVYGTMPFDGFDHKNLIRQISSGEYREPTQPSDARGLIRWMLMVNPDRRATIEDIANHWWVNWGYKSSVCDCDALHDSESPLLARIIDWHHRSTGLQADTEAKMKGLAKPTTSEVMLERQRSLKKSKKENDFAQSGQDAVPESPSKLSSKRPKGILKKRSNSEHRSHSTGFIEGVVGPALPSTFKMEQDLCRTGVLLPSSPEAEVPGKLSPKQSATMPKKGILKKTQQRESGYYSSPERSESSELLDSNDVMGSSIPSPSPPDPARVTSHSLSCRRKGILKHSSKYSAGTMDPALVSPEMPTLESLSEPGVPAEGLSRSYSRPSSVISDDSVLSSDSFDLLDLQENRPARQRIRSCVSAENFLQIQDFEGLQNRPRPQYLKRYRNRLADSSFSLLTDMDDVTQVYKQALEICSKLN
# [3] = molecular target: T1, NUAK family SNF1-like kinase 1 (Homo sapiens); conditions: at 1 µM
# [4] = molecular target: T2, Serine/threonine-protein kinase BRSK1 (Homo sapiens) (UniProt Q8TDC3); conditions: at 0.1 µM
# T2 sequence (whole entry): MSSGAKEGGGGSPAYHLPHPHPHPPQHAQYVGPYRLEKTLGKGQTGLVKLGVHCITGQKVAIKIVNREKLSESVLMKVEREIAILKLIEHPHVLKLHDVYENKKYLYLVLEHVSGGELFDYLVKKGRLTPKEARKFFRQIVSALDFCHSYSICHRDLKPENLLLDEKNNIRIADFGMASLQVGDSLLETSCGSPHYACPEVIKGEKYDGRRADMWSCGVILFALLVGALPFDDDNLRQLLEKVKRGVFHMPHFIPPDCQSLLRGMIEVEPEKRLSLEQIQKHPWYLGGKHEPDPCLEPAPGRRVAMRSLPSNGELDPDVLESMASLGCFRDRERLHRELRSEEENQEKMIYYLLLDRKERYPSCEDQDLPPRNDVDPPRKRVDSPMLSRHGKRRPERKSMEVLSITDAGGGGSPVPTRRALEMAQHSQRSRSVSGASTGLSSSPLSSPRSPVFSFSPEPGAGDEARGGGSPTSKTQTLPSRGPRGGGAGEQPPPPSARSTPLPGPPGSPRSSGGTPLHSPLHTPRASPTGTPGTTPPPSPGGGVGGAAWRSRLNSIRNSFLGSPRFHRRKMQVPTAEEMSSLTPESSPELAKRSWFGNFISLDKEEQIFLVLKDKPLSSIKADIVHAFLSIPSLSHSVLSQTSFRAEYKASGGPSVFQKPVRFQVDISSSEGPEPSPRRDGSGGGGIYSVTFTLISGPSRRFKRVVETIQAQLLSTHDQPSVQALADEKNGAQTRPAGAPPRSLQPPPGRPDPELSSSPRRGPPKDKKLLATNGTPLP
# [5] = molecular target: T2, Serine/threonine-protein kinase BRSK1 (Homo sapiens); conditions: at 1 µM
# [6] = molecular target: T3, Serine/threonine-protein kinase BRSK2 (Homo sapiens) (UniProt Q8IWQ3); conditions: at 0.1 µM
# T3 sequence (whole entry): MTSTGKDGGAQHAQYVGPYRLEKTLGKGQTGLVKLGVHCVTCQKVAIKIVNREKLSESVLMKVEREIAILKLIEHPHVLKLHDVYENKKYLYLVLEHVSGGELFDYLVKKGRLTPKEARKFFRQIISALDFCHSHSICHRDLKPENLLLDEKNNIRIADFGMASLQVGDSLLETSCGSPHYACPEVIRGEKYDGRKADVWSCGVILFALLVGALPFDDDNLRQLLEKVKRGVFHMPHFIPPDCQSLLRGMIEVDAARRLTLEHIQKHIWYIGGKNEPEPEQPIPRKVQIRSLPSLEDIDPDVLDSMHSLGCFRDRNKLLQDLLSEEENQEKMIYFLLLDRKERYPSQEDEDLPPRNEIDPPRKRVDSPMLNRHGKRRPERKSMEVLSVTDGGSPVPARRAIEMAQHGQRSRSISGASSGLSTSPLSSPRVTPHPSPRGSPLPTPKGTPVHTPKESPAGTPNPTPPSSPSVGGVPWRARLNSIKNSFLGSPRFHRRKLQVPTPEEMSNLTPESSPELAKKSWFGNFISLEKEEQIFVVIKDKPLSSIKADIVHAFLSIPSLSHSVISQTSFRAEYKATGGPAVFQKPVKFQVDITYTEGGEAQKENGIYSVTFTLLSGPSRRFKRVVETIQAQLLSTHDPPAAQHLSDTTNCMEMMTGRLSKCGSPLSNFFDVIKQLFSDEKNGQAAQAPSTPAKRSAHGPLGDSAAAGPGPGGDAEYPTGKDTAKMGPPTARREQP
# [7] = molecular target: T3, Serine/threonine-protein kinase BRSK2 (Homo sapiens); conditions: at 1 µM
# [8] = molecular target: Calcium/calmodulin-dependent protein kinase type 1D (Homo sapiens) (UniProt Q8IU85); conditions: at 0.1 µM
# Sequence of Calcium/calmodulin-dependent protein kinase type 1D (Homo sapiens) (Q8IU85 whole entry, looked up): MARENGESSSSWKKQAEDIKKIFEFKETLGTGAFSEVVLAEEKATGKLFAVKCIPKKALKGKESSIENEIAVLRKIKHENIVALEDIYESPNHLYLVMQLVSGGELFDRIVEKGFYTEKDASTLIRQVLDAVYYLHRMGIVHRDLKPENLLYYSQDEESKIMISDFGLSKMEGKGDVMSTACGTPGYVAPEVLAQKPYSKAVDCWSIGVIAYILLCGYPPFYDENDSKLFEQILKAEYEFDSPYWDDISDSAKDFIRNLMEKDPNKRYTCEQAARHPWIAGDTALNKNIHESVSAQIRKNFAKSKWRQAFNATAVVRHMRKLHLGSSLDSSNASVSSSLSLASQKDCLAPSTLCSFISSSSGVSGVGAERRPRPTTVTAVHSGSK
# [9] = molecular target: Calcium/calmodulin-dependent protein kinase type 1D (Homo sapiens) (UniProt Q8IU85); conditions: at 1 µM
# [10] = molecular target: Calcium/calmodulin-dependent protein kinase type II subunit alpha (Homo sapiens) (UniProt Q9UQM7); conditions: at 0.1 µM
# Sequence of Calcium/calmodulin-dependent protein kinase type II subunit alpha (Homo sapiens) (Q9UQM7 whole entry): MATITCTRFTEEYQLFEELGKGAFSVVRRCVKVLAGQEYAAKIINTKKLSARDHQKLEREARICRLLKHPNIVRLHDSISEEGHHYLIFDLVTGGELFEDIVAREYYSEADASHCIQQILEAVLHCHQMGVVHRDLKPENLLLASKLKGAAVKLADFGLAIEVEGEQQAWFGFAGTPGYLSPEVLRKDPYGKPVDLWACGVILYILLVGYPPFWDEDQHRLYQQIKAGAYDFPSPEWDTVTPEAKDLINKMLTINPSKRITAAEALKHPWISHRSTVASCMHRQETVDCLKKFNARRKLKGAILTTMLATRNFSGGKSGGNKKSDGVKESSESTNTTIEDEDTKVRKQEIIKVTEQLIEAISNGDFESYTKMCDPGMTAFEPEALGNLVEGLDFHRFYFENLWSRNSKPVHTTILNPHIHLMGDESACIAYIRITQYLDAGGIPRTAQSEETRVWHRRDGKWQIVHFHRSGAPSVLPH
# [11] = molecular target: Calcium/calmodulin-dependent protein kinase type II subunit alpha (Homo sapiens) (UniProt Q9UQM7); conditions: at 1 µM
# [12] = molecular target: Calcium/calmodulin-dependent protein kinase type II subunit delta (Homo sapiens) (UniProt Q13557); conditions: at 0.1 µM
# Sequence of Calcium/calmodulin-dependent protein kinase type II subunit delta (Homo sapiens) (Q13557 whole entry): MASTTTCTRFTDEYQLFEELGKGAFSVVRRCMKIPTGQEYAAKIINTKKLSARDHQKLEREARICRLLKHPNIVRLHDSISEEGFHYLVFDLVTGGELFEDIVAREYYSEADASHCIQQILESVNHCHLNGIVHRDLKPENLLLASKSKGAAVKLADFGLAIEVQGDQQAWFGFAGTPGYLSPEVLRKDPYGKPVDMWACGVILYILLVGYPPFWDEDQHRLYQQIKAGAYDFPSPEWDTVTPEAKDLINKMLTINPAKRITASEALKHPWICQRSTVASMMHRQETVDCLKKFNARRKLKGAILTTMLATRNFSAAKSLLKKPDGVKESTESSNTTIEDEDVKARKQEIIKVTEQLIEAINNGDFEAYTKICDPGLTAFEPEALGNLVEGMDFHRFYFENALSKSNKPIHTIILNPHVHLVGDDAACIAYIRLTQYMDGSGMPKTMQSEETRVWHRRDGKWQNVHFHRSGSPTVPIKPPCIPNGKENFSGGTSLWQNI
# [13] = molecular target: Calcium/calmodulin-dependent protein kinase type II subunit delta (Homo sapiens) (UniProt Q13557); conditions: at 1 µM
# [14] = molecular target: T4, Calcium/calmodulin-dependent protein kinase type IV (Homo sapiens) (UniProt Q16566); conditions: at 0.1 µM
# T4 sequence (whole entry): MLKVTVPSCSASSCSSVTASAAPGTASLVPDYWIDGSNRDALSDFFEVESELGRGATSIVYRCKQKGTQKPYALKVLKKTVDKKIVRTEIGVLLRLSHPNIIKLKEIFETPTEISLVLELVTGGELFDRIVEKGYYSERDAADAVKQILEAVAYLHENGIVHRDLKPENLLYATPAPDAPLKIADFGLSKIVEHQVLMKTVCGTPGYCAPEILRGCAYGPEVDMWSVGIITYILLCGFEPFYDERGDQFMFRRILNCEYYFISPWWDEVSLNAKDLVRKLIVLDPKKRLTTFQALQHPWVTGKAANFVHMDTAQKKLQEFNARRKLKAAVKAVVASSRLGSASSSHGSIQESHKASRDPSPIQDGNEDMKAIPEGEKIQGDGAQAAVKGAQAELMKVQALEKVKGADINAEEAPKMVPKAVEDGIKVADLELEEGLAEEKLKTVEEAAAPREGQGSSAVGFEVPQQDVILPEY
# [15] = molecular target: T4, Calcium/calmodulin-dependent protein kinase type IV (Homo sapiens); conditions: at 1 µM
# [16] = molecular target: T5, Serine/threonine-protein kinase Chk1 (Homo sapiens) (UniProt O14757); conditions: at 0.1 µM
# T5 sequence (whole entry): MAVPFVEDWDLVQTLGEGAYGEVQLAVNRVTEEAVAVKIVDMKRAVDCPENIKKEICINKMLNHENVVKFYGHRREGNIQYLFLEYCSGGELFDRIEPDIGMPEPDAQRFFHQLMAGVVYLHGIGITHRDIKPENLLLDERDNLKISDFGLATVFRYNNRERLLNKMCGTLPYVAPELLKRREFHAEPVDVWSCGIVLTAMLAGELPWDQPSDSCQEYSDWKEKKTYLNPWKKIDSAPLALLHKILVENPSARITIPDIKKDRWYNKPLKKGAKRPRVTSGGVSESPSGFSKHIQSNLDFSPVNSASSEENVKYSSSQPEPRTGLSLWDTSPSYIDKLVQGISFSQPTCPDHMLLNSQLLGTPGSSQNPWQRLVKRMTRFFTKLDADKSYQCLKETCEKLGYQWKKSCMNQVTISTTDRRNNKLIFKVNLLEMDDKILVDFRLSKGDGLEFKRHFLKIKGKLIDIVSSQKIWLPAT
# [17] = molecular target: T5, Serine/threonine-protein kinase Chk1 (Homo sapiens); conditions: at 1 µM
# [18] = molecular target: Serine/threonine-protein kinase Chk2 (Homo sapiens) (UniProt O96017); conditions: at 0.1 µM
# Sequence of Serine/threonine-protein kinase Chk2 (Homo sapiens) (O96017 whole entry): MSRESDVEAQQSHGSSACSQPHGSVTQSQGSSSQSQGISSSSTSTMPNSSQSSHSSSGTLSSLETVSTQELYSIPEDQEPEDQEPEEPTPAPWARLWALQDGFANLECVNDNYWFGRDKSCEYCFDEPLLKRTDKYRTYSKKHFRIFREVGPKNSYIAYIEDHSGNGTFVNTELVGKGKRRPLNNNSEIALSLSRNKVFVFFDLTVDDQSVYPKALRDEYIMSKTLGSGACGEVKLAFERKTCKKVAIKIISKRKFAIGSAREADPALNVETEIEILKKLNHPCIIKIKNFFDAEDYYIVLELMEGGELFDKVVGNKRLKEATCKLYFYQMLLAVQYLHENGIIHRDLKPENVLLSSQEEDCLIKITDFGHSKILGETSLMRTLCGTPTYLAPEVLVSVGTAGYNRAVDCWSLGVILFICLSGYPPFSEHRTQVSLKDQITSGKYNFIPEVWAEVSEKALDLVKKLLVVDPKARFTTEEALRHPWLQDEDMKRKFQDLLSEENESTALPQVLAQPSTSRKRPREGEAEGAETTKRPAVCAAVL
# [19] = molecular target: Serine/threonine-protein kinase Chk2 (Homo sapiens) (UniProt O96017); conditions: at 1 µM
# [20] = molecular target: Death-associated protein kinase 1 (Homo sapiens) (UniProt P53355); conditions: at 0.1 µM;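 also: reported figure is the mean inhibition of DAPK1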
# Sequence of Death-associated protein kinase 1 (Homo sapiens) (P53355 whole entry, looked up): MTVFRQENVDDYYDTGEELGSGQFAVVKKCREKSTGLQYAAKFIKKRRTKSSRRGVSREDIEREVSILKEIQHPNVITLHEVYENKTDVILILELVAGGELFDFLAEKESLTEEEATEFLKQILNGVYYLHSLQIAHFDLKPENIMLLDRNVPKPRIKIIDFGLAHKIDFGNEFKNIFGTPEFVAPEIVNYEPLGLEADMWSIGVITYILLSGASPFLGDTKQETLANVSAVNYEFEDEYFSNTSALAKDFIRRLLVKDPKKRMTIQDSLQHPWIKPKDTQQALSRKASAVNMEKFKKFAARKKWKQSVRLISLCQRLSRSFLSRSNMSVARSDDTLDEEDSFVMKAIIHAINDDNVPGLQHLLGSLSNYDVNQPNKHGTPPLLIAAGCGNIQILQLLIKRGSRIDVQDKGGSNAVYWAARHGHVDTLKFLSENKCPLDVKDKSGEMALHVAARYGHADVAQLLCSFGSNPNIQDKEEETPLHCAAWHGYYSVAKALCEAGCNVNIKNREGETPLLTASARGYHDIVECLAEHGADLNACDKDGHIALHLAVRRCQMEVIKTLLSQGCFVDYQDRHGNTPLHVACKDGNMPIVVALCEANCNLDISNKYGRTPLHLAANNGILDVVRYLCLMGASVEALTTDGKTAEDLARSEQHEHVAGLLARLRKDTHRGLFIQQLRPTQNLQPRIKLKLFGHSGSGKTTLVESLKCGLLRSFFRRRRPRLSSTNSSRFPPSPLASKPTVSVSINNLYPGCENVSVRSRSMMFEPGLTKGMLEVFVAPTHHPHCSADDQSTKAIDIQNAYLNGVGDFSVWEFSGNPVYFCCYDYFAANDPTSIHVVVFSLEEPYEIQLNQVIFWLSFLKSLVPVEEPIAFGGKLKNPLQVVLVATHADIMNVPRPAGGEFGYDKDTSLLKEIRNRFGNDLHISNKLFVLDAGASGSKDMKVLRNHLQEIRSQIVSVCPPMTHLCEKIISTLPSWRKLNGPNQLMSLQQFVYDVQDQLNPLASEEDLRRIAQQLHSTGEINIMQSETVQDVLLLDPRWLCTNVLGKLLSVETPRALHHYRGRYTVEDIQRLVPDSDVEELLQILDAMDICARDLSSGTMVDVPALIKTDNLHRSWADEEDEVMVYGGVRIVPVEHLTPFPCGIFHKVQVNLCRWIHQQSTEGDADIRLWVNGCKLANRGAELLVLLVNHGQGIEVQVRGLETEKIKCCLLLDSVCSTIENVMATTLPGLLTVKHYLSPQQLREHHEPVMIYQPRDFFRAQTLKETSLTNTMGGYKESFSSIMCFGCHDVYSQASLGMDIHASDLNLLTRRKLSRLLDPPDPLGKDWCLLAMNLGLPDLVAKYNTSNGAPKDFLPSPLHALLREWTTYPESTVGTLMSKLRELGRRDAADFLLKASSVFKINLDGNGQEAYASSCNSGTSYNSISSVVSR
# Sequence of 5'-AMP-activated protein kinase catalytic subunit alpha-2 (Homo sapiens) (P54646 whole entry, looked up): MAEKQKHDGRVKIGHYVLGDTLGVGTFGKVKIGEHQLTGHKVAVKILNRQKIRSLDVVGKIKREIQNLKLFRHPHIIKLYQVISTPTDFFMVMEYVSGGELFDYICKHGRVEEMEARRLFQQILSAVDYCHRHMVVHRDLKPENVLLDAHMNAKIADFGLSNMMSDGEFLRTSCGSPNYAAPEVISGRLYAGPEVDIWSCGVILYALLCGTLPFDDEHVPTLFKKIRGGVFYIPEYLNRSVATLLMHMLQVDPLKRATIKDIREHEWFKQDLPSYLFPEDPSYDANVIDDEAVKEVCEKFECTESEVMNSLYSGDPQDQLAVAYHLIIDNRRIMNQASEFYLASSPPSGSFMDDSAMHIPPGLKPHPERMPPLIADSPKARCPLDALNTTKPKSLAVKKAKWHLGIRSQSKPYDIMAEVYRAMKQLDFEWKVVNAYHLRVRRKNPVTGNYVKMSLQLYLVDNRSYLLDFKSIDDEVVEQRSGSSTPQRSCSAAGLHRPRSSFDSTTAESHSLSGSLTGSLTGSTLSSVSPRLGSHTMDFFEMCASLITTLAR
Structure (SMILES),inhibition [1] [%],inhibition [2] [%],inhibition [3] [%],inhibition [4] [%],inhibition [5] [%],inhibition [6] [%],inhibition [7] [%],inhibition [8] [%],inhibition [9] [%],inhibition [10] [%],inhibition [11] [%],inhibition [12] [%],inhibition [13] [%],inhibition [14] [%],inhibition [15] [%],inhibition [16] [%],inhibition [17] [%],inhibition [18] [%],inhibition [19] [%],inhibition [20] [%]
COc1cc2ncn(-c3cc(OCc4ccccc4Cl)c(C(N)=O)s3)c2cc1OC,3.59,14.3,58.6,7.81,40.6,12.4,48.6,0.78,3.64,-2.74,-0.06,0.36,2.88,0.78,0.41,-4.54,-4.25,-4.95,-0.53,-8.75
COc1cccc(-n2ncc3c(N/N=C/c4cccc(F)c4)ncnc32)c1,6.48,3.92,–,2.83,13.7,2.69,20.5,0.51,1.96,1.19,2.7,2.52,16.1,0.94,1.12,1.95,3.28,1.45,1.6,-0.52
NC(=O)c1cccc(Nc2nccc(Nc3cccc4[nH]ncc34)n2)c1,11,40.5,80.7,3.32,22,2.15,19.3,0.34,4.12,-4.01,-1.01,-1.68,3.58,1.19,2.27,1.94,44.1,-2.95,9.48,0.17
COc1ccccc1Nc1ncc(-c2ccccc2)o1,4.09,-0.18,-4.21,-0.58,3.87,2.96,4.49,-0.11,-0.14,3.16,0.2,3.81,4.92,0.89,-8.72,-2.97,-2.91,-2.63,-3.53,-1.69
CCn1c(-c2nonc2N)nc2cnc(Oc3cccc(NC(=O)c4ccc(OCCN5CCOCC5)cc4)c3)cc21,3.43,5.2,26.9,1.86,0.26,1.64,2.71,-0.02,2.35,1.46,2.17,1.77,4,2.08,2.49,-8.33,4.37,3.15,13.3,-1.49
O=C1NC(=O)C(c2ccc(Cl)cc2)=C1Nc1ccc(Cl)c(C(=O)O)c1,-0.57,1.82,3.54,-0.49,0.55,0.35,-1.78,-0.66,4.19,-2.83,-3.46,-2.31,1.44,0.68,0.51,-0.04,-1.22,-2,-1.93,-1.53
CCc1cccc(NC(=O)Nc2ccc(Oc3ccc4nc(NC(=O)OC)[nH]c4c3)cc2)c1,-0.72,1.37,4.18,0.6,0.32,3.12,5.96,0.1,1.18,4.24,3.77,1.51,2.63,0.16,-2.32,–,-6.72,-4.84,-2.63,-5.09
CS(=O)(=O)CCNCc1ccc(-c2ccc3ncnc(Nc4ccc(OCc5cccc(F)c5)c(C(F)(F)F)c4)c3c2)o1,3.63,2.03,0.5,-0.9,-1.79,1.37,3.52,-0.13,0.72,3.67,3.37,3.17,2.68,0.52,-0.06,8.99,11.5,6.84,7.75,11.7
CC(C)=Cc1cccc2c1/C(=N/Nc1ccc(S(N)(=O)=O)cc1)C(=O)N2,40.2,80.3,87.3,7.32,45,14.6,58.2,0.31,1.3,2.92,6.48,2.83,11.3,-1.55,-0.74,6.35,10.3,5.36,9.14,9.26
CC1=C(C(=O)Nc2ccc3[nH]ncc3c2)C(c2ccc(F)cc2)NC(=O)N1 (stereo not drawn),5.96,4.1,11.3,1.49,8.31,1.99,15.5,0.49,-0.14,-0.47,0.1,1.48,1.35,0.3,-0.21,0.87,4.3,1.2,2.29,1.6
O=C1NC(=O)C(c2ccccc2Cl)=C1Nc1cccc(O)c1,4.22,0.82,12.4,1.18,6.4,1.63,8.81,1.44,4.28,3.22,5.26,3.96,11.7,0.91,1.07,-0.11,1.92,1.18,2.39,3.2
NCc1ccc(-c2nc(-c3ccc(Cl)c(O)c3)c(-c3ccncc3)[nH]2)cc1,3.06,1.84,3.79,0.1,0.59,-0.21,1.33,0.15,0.23,0.76,2.11,-0.18,2.12,0.6,0.53,-0.88,2.53,-0.52,0.67,0.81
Nc1nc(-c2ccccn2)c(-c2ccc3ncccc3n2)s1,3.76,4.24,5.19,-0.41,2.4,0.9,3.83,-0.97,0.3,1.9,2.01,0.62,2.75,-0.73,-1.69,4.2,6.33,2.16,4.44,4.05
Fc1cccc(COc2ccc(Nc3ncnc4cc(-c5ccc[nH]5)sc34)cc2Cl)c1,3.27,2.43,6.42,0.67,1.16,0.79,4.01,1.56,1.16,0.3,0.84,1.12,2.72,1.44,1.44,-0.13,3.63,0.71,3.96,-1.32
